# Data: PubChem BioAssay AID624483 (NMMLSC, 2012)
# About 11,000 (3.1%) of roughly 360,000 compounds were called active. Inconclusive results (about 2%) are left out. Cut-off read from the data, not from the text of the source: active = fluorescence intensity above about 16000; inconclusive = no clear call, values can overlap the other calls; inactive = below that. The full list was thinned out, with actives kept by preference.
# Assay: compound fluorescence in toxin protease inhibitor counterscreen, primary screen, artefact control for toxin protease inhibitor project, biochemical, multiplex microsphere, HTS (AID 624483)
# Settings: compound autofluorescence counterscreen, microsphere flow cytometry; hits give high values
row,Compound,fluorescence intensity
1,CC1=CC(=NNS(=O)(=O)c2ccc([N+](=O)[O-])cc2)CC(C)(C)C1,3700 (inactive)
2,CCOC(=O)C1=C(CN2CCCCCC2)NC(=O)NC1c1cccc([N+](=O)[O-])c1 (stereo not given),4620 (inactive)
3,CCc1ccc2ncc(C(=O)c3ccccc3)c(N3CCOCC3)c2c1,6180 (inactive)
4,c1ccc(-c2nnc(SCc3nc4ccccc4[nH]3)o2)cc1,18800 (active)
5,O=c1onc(-c2c(F)cccc2F)n1-c1ccccc1Cl,4210 (inactive)
6,C=C(C)CNC(=S)Nc1ccc(S(=O)(=O)Nc2cnc3ccccc3n2)cc1,4200 (inactive)
7,CCCC1NC(=S)NC(C)=C1C(C)=O (stereo not given),4600 (inactive)
8,CCOC(=O)CSc1nnc(CNC(=O)c2ccco2)n1-c1ccc(F)cc1,8100 (inactive)
9,Cc1ccccc1S(=O)(=O)NC(=O)C1(C)CCN1C(=O)C1(c2ccccc2)CCCC1 (stereo not given),2830 (inactive)
10,Cc1cccc2cc(CN(C(=O)c3cccs3)c3ccccc3)c(=O)[nH]c12,2690 (inactive)
11,COc1ccc(CN(C(=O)c2cccs2)c2nccs2)cc1OC,3950 (inactive)
12,CC(C(=O)NC1CCCC1)N1CCN(S(=O)(=O)c2ccccc2Cl)CC1 (stereo not given),4750 (inactive)
13,CC1(C(=O)NS(=O)(=O)Cc2cccc(Cl)c2)CCN1C(=O)Cc1ccc(Cl)cc1Cl (stereo not given),3610 (inactive)
14,Cc1ccc(S(=O)(=O)N(CC(O)CN2CCCCC2)c2cccc([N+](=O)[O-])c2)cc1 (stereo not given),3000 (inactive)
15,Cn1c(CN2CCOCC2)nc2cc(NC(=O)c3ccc(Cl)cc3)ccc21,4450 (inactive)
16,CC1(C)CC(=O)C=C(NCCCN2CCCC2=O)C1,10600 (inactive)
17,Cc1nc(C)c(C(=O)Nc2ccc(C)c(F)c2)o1,20400 (active)
18,O=C(/C=C/c1cccs1)c1cc(Cl)ccc1OC(=O)N1CCOCC1,2170 (inactive)
19,CCC1=[N+]([O-])C(C)(/C(C)=N\O)N(O)C1(C)C (stereo not given),9530 (inactive)
20,O=S(=O)(NC1CC2CCC1C2)c1ccc(Cl)cc1 (stereo not given),3140 (inactive)
21,CCCCNC(=O)c1nc(C2CCN(S(=O)(=O)c3ccc(F)c(F)c3)CC2)oc1-c1cccc(C(F)(F)F)c1,5910 (inactive)
22,COc1ccc(-n2c(SCC(=O)Nc3ccc4c(c3)OCO4)nnc2C(C)N2CCCCC2)cc1 (stereo not given),6740 (inactive)
23,CN(CC(=O)NC1CCN(Cc2ccccc2)CC1)S(=O)(=O)c1ccc(Cl)s1,4220 (inactive)
24,Cc1ccc(SCC(=O)NC(=O)NCc2ccco2)c(C)c1,19200 (active)

row,Compound,fluorescence intensity
1,COCCNc1nc(Nc2ccccc2Cl)c2sc(-c3ccccc3)cc2n1,3680 (inactive)
2,Cc1ccc(S(=O)(=O)NCC(=O)N2CCOCCOCCOCCOCC2)cc1,3170 (inactive)
3,COCCOC(=O)C1=C(C)NC(=O)NC1c1cc2c(cc1Br)OCO2 (stereo not given),3890 (inactive)
4,Cn1c(SCC(=O)Nc2nccs2)nnc1-c1cccnc1,4450 (inactive)
5,CCOC(=O)C1=C(CNC2CCCCC2)NC(=O)NC1c1cc(C)ccc1C (stereo not given),4280 (inactive)
6,CCC(C)(C)c1ccc(OCC(=O)N(C)C)c(C(C)(C)CC)c1,4730 (inactive)
7,Cc1cc(C)c2cc(CN(Cc3nnnn3Cc3ccc(F)cc3)C3CCCC3)c(=O)[nH]c2c1,22000 (active)
8,CC(C)c1nc(-c2ccccn2)no1,21700 (active)
9,Cc1ccc(Cc2c(-c3ccc(Cl)cc3)nc3c4ccccc4ccn23)cc1,4990 (inactive)
10,O=C1OC(OC(=O)c2ccccc2Br)C(N2CCOCC2)=C1Cl (stereo not given),6700 (inactive)
11,CCOC(=O)Cn1c(SC)nc2sc3c(c2c1=O)CC(C)(C)OC3,6860 (inactive)
12,O=C(OCC(=O)N1CCCCCC1)c1ccc(Cl)nc1,3860 (inactive)
13,CN(C)Cc1c(O)ccc2occ(C(O)c3ccccc3)c12 (stereo not given),2380 (inactive)
14,CC(C)CCNC(=O)C(C)N(C(=O)Cn1nnc(-c2ccc(F)cc2)n1)C1CCCC1 (stereo not given),23500 (active)
15,COCCCNC(=S)NCCNc1nc2cc(C)c(C)cc2cc1C#N,4720 (inactive)
16,COC(=O)[C@]12CCCCC=C1N(Cc1ccc(Cl)cc1Cl)C(=O)[C@H](CC(=O)NCc1cccc3ccccc13)C2,5890 (inactive)
17,CCc1cccc2c(=O)c(C(=O)NCCCOC)c[nH]c12,4150 (inactive)
18,CN(Cc1nc2ccccc2c(=O)[nH]1)Cc1cc(=O)oc2ccc3ccccc3c12,10600 (inactive)
19,CC(C)C1C(=O)N(Cc2cn(CCC3OCCO3)nn2)CCS(=O)(=O)N1Cc1ccc(-c2ccccc2C(F)(F)F)cc1 (stereo not given),5850 (inactive)
20,O=C(Nc1ccc2c(c1)nc1n2CCCCC1)c1cc(S(=O)(=O)N2CCOCC2)ccc1Cl,2940 (inactive)
21,CC(C)NC(=O)NNc1c(Cl)cncc1Cl,3840 (inactive)
22,CC(O)C(NS(=O)(=O)c1ccc(Cl)cc1)C(=O)OCc1cc([N+](=O)[O-])cc2c1OCOC2 (stereo not given),3270 (inactive)
23,COc1ccc(S(=O)(=O)N2CCC(C(=O)N3CCCC3)CC2)cc1C,2980 (inactive)
24,COc1ccc2oc(=O)cc(CN3CCOCC3)c2c1,4180 (inactive)

row,Compound,fluorescence intensity
1,COCOc1cccc(CN2CCC(C)(Oc3ccc(SC)cc3)C2)c1 (stereo not given),3010 (inactive)
2,O=C(C1CC(=O)N(C2CCCC2)C1)N1CCC2(CC1)OCCO2 (stereo not given),21300 (active)
3,CC(C)CNC(=O)C1(C)CCCN1C(=O)CSc1ccccc1 (stereo not given),3520 (inactive)
4,CCN(CC(=O)NCCc1ccccc1)S(=O)(=O)c1ccccc1,5110 (inactive)
5,COc1ccc(N2CCN(C(c3cc4ccc(C)cc4[nH]c3=O)c3nnnn3C3CCCC3)CC2)cc1 (stereo not given),24400 (active)
6,Cc1nnc2sc(-c3ccco3)nn12,20800 (active)
7,CCOC(=O)c1cccc(NC(=O)CCc2c(C)nc3ncnn3c2C)c1,17600 (active)
8,Cc1ccc2[nH]c(=O)c(CN(CC3COCCO3)C(=O)Nc3ccccc3C)cc2c1 (stereo not given),3250 (inactive)
9,COc1ccc(OC)c(NC(=S)N2CCc3ccccc3C2)c1,2080 (inactive)
10,CC1(C)C2CCC1(CS(=O)(=O)NCCc1c[nH]c3ccccc13)C(=O)C2 (stereo not given),3440 (inactive)
11,CCOC(=O)c1cc2c(ccn2C)n1CC(=O)N1CCC(C)CC1,4040 (inactive)
12,O=C1CCc2cc(S(=O)(=O)N3CCC(C(=O)NCc4ccccc4Cl)CC3)ccc2N1,5010 (inactive)
13,O=C(NCCCn1ccnc1)c1cc(-c2ccccc2)on1,3190 (inactive)
14,O=C(c1cc2ccccc2o1)N1CCN(S(=O)(=O)c2ccc(Cl)s2)CC1,3540 (inactive)
15,Cn1cccc1C1(C(F)(F)F)NCCNC1=O (stereo not given),20400 (active)
16,CC[C@@H]1CC2=C(C(=O)OC(C)(C)O2)[C@@H](CC)O1,5670 (inactive)
17,COc1ccc(/C=N/Nc2nc(-c3ccc(C)cc3)c(C#N)c(=O)[nH]2)cc1,3690 (inactive)
18,CCOc1ccc(CCN2C(=S)N([C@@H](CC(C)C)CN3CCC[C@@H]3CN3C(=S)NC[C@@H]3Cc3ccc(O)cc3)C[C@@H]2Cc2ccc(O)cc2)cc1,6230 (inactive)
19,COc1ccc(S(=O)(=O)NCCCCOc2ccc(Cl)cc2)cc1,3450 (inactive)
20,COc1cccc(-c2cc3nc(NCc4ccccc4OC)n(C)c(=O)c3s2)c1,2860 (inactive)
21,O=C(NCCCN1CCOCC1)C1CCCN(S(=O)(=O)N2CCCCC2)C1 (stereo not given),5550 (inactive)
22,CCC1(C)Cc2c(sc3[nH]c(=S)n(Cc4ccccc4)c(=O)c23)CO1 (stereo not given),2880 (inactive)
23,CC1CCC(NS(=O)(=O)c2ccc3c(c2)n(C)c(=O)c(=O)n3C)CC1 (stereo not given),22600 (active)
24,NS(=O)(=O)c1ccc(NS(=O)(=O)/C=C/c2ccccc2)cc1,7650 (inactive)

row,Compound,fluorescence intensity
1,CC12CCC(=O)C=C1CCC1C2C(O)CC2(C)C1CCC2(O)C(O)CO (stereo not given),5610 (inactive)
2,CCCc1nnc(SCC(=O)Nc2ccc(C(=O)OCC)cc2)o1,3670 (inactive)
3,CC(=O)Nc1cccc(-c2cc(NC=O)c3ncc(-c4ccc(F)c(Cl)c4)n3c2)c1,4090 (inactive)
4,CCCS(=O)(=O)N1CCCC(C(=O)NCc2ccco2)C1 (stereo not given),2870 (inactive)
5,Nc1cccc(-c2cncc(N3CCN(Cc4ccccn4)CC3)n2)c1,3020 (inactive)
6,CC(C)NC(=O)C1(C)CCCCN1Cc1cccc(C(F)(F)F)c1 (stereo not given),3020 (inactive)
7,CCOC(=O)C1=CC[C@@H](c2ccccc2)N(S(=O)(=O)c2ccc(C)cc2)[C@H]1c1ccc(CC)cc1,5350 (inactive)
8,CCOc1ccc(NC(=S)N2CCCCCC2)cc1,4120 (inactive)
9,COCCCn1c(SCc2cccc(OC)c2)nc2cc(OC)c(OC)cc2c1=N,23400 (active)
10,O=C(c1ccc(F)cc1)N1CCCC(c2nc(-c3cccs3)no2)C1 (stereo not given),4320 (inactive)
11,CCCc1ccc(C(O)c2ncc(-c3cccc(OC)c3)[nH]2)cc1 (stereo not given),3420 (inactive)
12,CC(C)(C)NS(=O)(=O)c1ccc(NC(=O)NC2CCCCC2)cc1,17000 (active)
13,Cc1nnc(SCCCn2c(N3CCCCC3)nc3c2c(=O)[nH]c(=O)n3C)s1,20700 (active)
14,O=C(/C=C/NNC(=O)c1cccc(Br)c1)c1ccccc1,3590 (inactive)
15,O=C(CSc1nnc(Cc2ccccc2)n1-c1ccccc1)N1CCOCC1,16700 (active)
16,Cc1ccc(CNC(=O)c2cc(-c3ccccc3C)n(CC3CC(c4cccc([N+](=O)[O-])c4)=NO3)n2)cc1 (stereo not given),4220 (inactive)
17,COc1ccc(OC)c(NC(=O)C2(C)CCN2C(=O)Cc2ccccc2)c1 (stereo not given),3710 (inactive)
18,Cc1cccc(CNC(=O)c2sc(=O)n(Cc3ccccc3C)c2C)c1,4210 (inactive)
19,Cc1ccccc1S(=O)(=O)NC(=O)C1(C)CCN1C(=O)C1(c2ccc(Cl)cc2)CC1 (stereo not given),4140 (inactive)
20,O=C(c1cc(-c2ccc(Cl)cc2)on1)N1CCN(c2ccccc2)CC1,4120 (inactive)
21,CC(C)(C)NC(=O)CSC(=Nc1ccccc1F)NC#N,21400 (active)
22,COC(=O)C(C)Oc1ccc2c(-c3cccc([N+](=O)[O-])c3)cc(=O)oc2c1 (stereo not given),21200 (active)
23,Cc1ccc(Cn2cc(CN3CC(N4CCN(C)CC4)CS3(=O)=O)nn2)cc1 (stereo not given),5630 (inactive)
